This excerpt belongs to a sample that is enriched for hits.
AMA1-RON2 inh = qHTS for Inhibitors of AMA1-RON; Towards Development of Antimalarial Drug Lead: Primary Screen | Plasmodium falciparum AMA1 (3D7) - RON2 peptide interaction | AlphaScreen AMA1-biotinylated RON2 peptide binding | Potency, µM (titrated, usually from 58.2 µM), most hits filed as inhibitors | 0.2% of 360,000 active; active = well fitted inhibition curve with a large enough effect; inconclusive = small, poorly fitted or top-dose-only effect; inactive = no such curve, though single readings can be large or run the other way; note: nearly all actives have a fitted effect of over 45% in size
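AMA1 (3D7) with his tag at 25 nM final met compounds first, then biotinylated RON2 peptide at 25 nM; detection used donor plus acceptor beads, 10 µg/mL apiece, read by AlphaScreen after 30 min at room temperature.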
CHX counter = Cycloheximide Counterscreen for Small Molecule Inhibitors of Shiga Toxin; cell reporter, cycloheximide protein synthesis inhibition counterscreen; max response, %; 12% of 300,000 active; AID 2314, 2010; in the data active = max response mostly above about 13%, no sharp cut-off; inactive = mostly below about 14%; note: read at 38.3 µM for the half of the compounds with a filed dose
Lassa entry inh = qHTS for Inhibitors of binding or entry into cells for Lassa Virus; Lassa virus pseudotype entry inhibition, cell reporter; Potency, µM (top dose mostly 37.9 µM), actives largely listed as inhibitors; 1.2% of 300,000 active; calls by dose curve; tested in HEK293 cells; note: nearly all actives have a fitted effect of over 50% in size
Marburg entry inh = qHTS for inhibitors of binding or entry into cells for Marburg Virus. Marburg virus pseudotyped entry inhibition, cell reporter. Potency, µM (titrated, usually from 37.8 µM), actives largely listed as inhibitors. 1.8% of 300,000 active; calls by dose curve; tested in HEK293 cells
Shiga inhibitor = A qHTS for Small Molecule Inhibitors of Shiga Toxin; Vero cells, Shiga toxin protein synthesis inhibition reporter; inhibition, % at 38.7 µM; 9.2% of 290,000 active; AID 2315, 2010; in the data active = inhibition mostly above about 28%, no sharp cut-off; inactive = mostly below about 43%
A number is an active result; n = inactive; u = inconclusive; x = no result shown; [ ] = another dose, or the depositor's remark.

SMILES | AMA1-RON2 inh | CHX counter | Lassa entry inh | Marburg entry inh | Shiga inhibitor
COc1c(Cl)cc(C(=O)N(Cc2ccc(C)o2)C2CCS(=O)(=O)C2)cc1Cl (centres undefined) | x | x | n | n | x
Cc1nnsc1S(=O)c1ccc(F)cc1 (centres undefined) | n | n | x | x | n
CC(C)(C)n1cnc2cc(NCc3ccccc3O)ccc21 | n | 49 | n | u | 66
O=[N+]([O-])c1ccc(Cc2nnc(-c3ccc(F)cc3)o2)cc1 | n | 32.5 | x | x | 74.7
Cc1cccc(N2CCN(C(=O)CCC(=O)N3CC(C)Oc4ccc(C)cc43)CC2C)c1 (centres undefined) | n | n | x | x | n
CC1CCN(CCCC(=O)c2ccc(F)cc2)CC1 | x | n | x | x | n
COc1ccccc1Nc1cc(C)nc2c(C)ccc([N+](=O)[O-])c12 | 3.2µM | n | n | u | n
CS(=O)(=O)Nc1ccc(-c2cn3cccnc3n2)cc1 | n | 21 | x | x | 43
CCc1ccc(NCc2nc3ccccc3c(=O)[nH]2)cc1 | n | 25 | n | u | 88
Nc1nc(SCC(=O)NCCc2ccccc2)[nH]c(=O)c1-c1ccccc1 | x | n | x | x | n
Cc1ccc(C(=O)CCS(=O)(=O)c2ccc(F)cc2)cc1 | n | 25 | x | x | 26
O=C(N/N=C/c1coc2ccccc2c1=O)c1cc(Br)ccc1O | n | n | u | n | n
Cc1ccc2c(c1)C(c1ccncc1)=NNC(c1ccc(F)cc1)=N2 | n | n | n | n | n
COc1ccc(CNC(=O)c2ccc(C(C)C)cc2)cc1 | n | 46 | u | n | 157
CN(C)c1ccc(NC(=O)Nc2cccc3ccccc23)cc1 | n | 36 | x | x | 77
COc1ccc(NS(=O)(=O)c2ccc(C(=O)N3CCC(C)CC3)cc2)cc1 | n | x | u | u | x
O=C(CCc1ccccc1)NCCC1=CCCCC1 | n | 40 | n | n | 99
Cc1ccc(-n2nc(C)c3c(C(F)(F)F)cc(-c4cccnc4)nc32)cc1Cl | x | x | n | n | x
COc1cccc(N2CCN(C(=O)c3ccccc3SCC(=O)NCc3ccco3)CC2)c1 | n | x | x | x | x
CC(=O)OCC(NC(=O)C1CCCN1C(=O)OC(C)(C)C)C1OC(n2ccc(=O)[nH]c2=O)C(OC(C)=O)C1OC(C)=O (centres undefined) | x | n | x | x | n
CCCSc1ccc(C(=O)Nc2ccc(Cl)cc2)cn1 | n | 28 | u | u | n
Cn1c(=O)c2c(-c3ccc(Cl)cc3)ccnc2n(C)c1=O | x | x | n | n | x
c1ccc(CNc2cnccn2)cc1 | n | n | n | n | n
COc1ccc2nc(C)cc(NCc3ccc(F)cc3)c2c1 | n | n | u | u | n
C=CCN(CC=C)Cc1cc(=O)oc2cc(C)c(Cl)cc12 | n | x | x | x | x
SMILES | AMA1-RON2 inh | CHX counter | Lassa entry inh | Marburg entry inh | Shiga inhibitor
CSc1ccc(Cl)c(C(=O)OCC(=O)N2CCN(c3ccccc3)CC2)c1 | u | x | n | n | x
O=C(N/N=C/c1ccc(OC(=O)c2ccccc2Cl)cc1)c1ccccn1 | n | 49 | u | u | 51
CCOC(=O)CSc1nc2ccc(N)cc2s1 | n | n | n | n | n
O=C(CCNc1ccc(F)cc1)c1ccco1 | n | 52 | n | n | 90
Cn1cc(/C=C2/SC(=O)N(c3ccccc3)C2=O)c2ccccc21 | n | 25 | n | u | n
CC1Sc2ccc(S(=O)(=O)CCC(=O)N3CCN(c4ccccc4F)CC3)cc2NC1=O (centres undefined) | n | n | u | u | n
N#CCCn1cc(C(CC(=O)c2ccccc2)C(=O)O)c2ccccc21 (centres undefined) | n | 29.5 | n | n | n
Cc1ccc(N2CC(C(=O)NCc3nnnn3-c3ccc(C)c(C)c3)CC2=O)cc1C (centres undefined) | x | x | n | x | x
COc1cccc(C(=O)NCC2(c3ccc(OC)c(OC)c3)CCCC2)c1 | n | n | x | x | n
COc1cc2[nH]c(=O)n(CCCCCC(=O)N3CCN(c4ccc(Cl)cc4)CC3)c(=O)c2cc1OC | x | x | n | n | x
CCn1c(=O)sc2cc(NS(=O)(=O)c3ccc(F)c(C)c3)ccc21 | x | x | n | u | x
CCCc1cc(C(=O)NCC(C)C)no1 | n | 33.2 | x | x | 116.8
Cc1cccn2c1nc(=S)n2C(=O)c1ccco1 | n | 43.3 | u | u | 82.4
COc1ccc2c(c1)C(c1ccc(C)o1)=NNC(c1ccccc1)=N2 | n | 42 | x | x | 96
CCc1ccc(C(=O)Nc2ccc(C)c(NS(C)(=O)=O)c2)cc1 | n | 7.6 | x | x | n
CC(C)COc1ccc(-c2nnc(-c3ccncc3)o2)cc1 | n | 38 | u | n | 111
COc1ccc(N2C(=O)C(CC(=O)Nc3ccccc3)N(Cc3ccccn3)C2=S)cc1 (centres undefined) | n | n | u | n | n
CCN(CC)CC(=O)Nc1sc2c(c1C(=O)c1ccccc1OC)CCC2 | n | n | 11µM | u | n
CCOP(=O)(OCC)C(Nc1ccccc1)c1cc(OC)ccc1OC (centres undefined) | n | n | n | u | n
Fc1ccccc1-c1ccc(/C=N/Nc2nc3ccccc3[nH]2)o1 | n | 50 | u | u | 49
O=c1c2c3nc4ccccc4nc3n(/N=C/c3ccccn3)c2ncn1-c1ccccc1 | n | n | u | 5.6µM | n
CCOc1ccc(NC(=O)CCc2ccc(C)o2)cc1 | n | n | x | x | n
O=C(CSc1cccc[n+]1[O-])c1cc(Cl)ccc1Cl | n | 28 | n | n | 78
Cc1nc2ccc(N=NC3=C(O)CCCC3=O)cc2s1 | n | 50 | n | n | 72
Cc1cc(/C=C(\C#N)C(=O)Nc2ccccc2F)c(C)[nH]1 | n | 46 | u | u | 64
SMILES | AMA1-RON2 inh | CHX counter | Lassa entry inh | Marburg entry inh | Shiga inhibitor
CC(C)[C@H](NC(=O)c1ccccc1F)C(=O)NC1CCCCCCC1 | n | x | n | n | x
CC(C)(C)NC(=O)c1ccc(C(=O)NC(C)(C)C)cc1 | n | n | n | n | n
Cc1noc(C)c1S(=O)(=O)NC(=O)C1(C)CCN1C(=O)C1(c2ccc(Cl)cc2)CC1 (centres undefined) | n | x | x | x | x
Cc1c(NC(=O)c2cccs2)cccc1C(=O)O | n | n | u | n | n
c1cc(CN2CCCCC2)cc(OCCCNc2nc3ccccc3s2)c1 | n | x | 16µM | 12µM | x
CNC(=S)N/N=C/c1c(C)c(C(=O)c2ccc(F)cc2)n2ccccc12 | n | n | n | u | n
Cc1ccc(/C=C2/NC(=O)N(c3ccccc3)C2=O)o1 | n | 31.8 | n | n | 90.1
Nc1ccc2oc(=O)ccc2c1I | x | n | x | x | n
C[C@H]1CN([C@@H](C)CO)C(=O)c2cc(Br)cnc2O[C@@H]1CN(C)C(=O)c1ccncc1 | n | x | x | x | x
O=C(NCCCc1ccccc1)Nc1cccc(Cl)c1 | n | 34.7 | n | n | 24.0
CC(C)C[C@H](NC(=O)[C@H](CC(C)C)NC(=O)[C@H](Cc1ccccc1)NC(=O)[C@@H](N)Cc1ccc(O)cc1)C(=O)N[C@@H](CCCN=C(N)N)C(=O)N[C@@H](CC(N)=O)C(=O)N1CCC[C@H]1C(=O)O | x | n | x | x | n
